The results in this text go back to PubChem BioAssay AID1259421 (Broad Institute, 2018).

Molecules are shown by their SMILES. Values joined by “and” are separate entries in the source; they are usually repeats but may differ in a detail not shown here. Equal entries are not always repeated. About 610 (9.5%) of roughly 6,400 compounds were called active. Rule as the data show it: active = activity change below about -70%; inconclusive = no clear call, values can overlap the other calls; inactive = above that. The full list was thinned out, with actives kept by preference. Some structures have more than one record in an assay (separate samples or runs), and their calls can disagree.

The assay in a line: Toxoplasma gondii ME49Luc growth in HeLa cells, luciferase, no IFN-y, primary screen (AID 1259421). The settings on record: T. gondii ME49Luc in HeLa, 72 h, stronger effect = lower value, concentration not given here.
For the compound `O=C(/C=C/c1ccccc1)c1ccc(O)cc1`, the activity change, negative = inhibition is -8.89% (inactive).
`C=CC(C)(C)c1[nH]c2ccccc2c1C1C(=O)C(=O)C(c2c[nH]c3c(CC=C(C)C)cccc23)C(=O)C1=O` (stereo not given): the activity change, negative = inhibition is 6.09% (inactive).
As to `O=C(NCc1ccccc1)c1csc(Nc2ccncn2)n1`, the activity change, negative = inhibition was -56.6% (inactive).
`c1ccc(C(NCc2cccnc2)(c2ccccc2)c2ccccc2)cc1`: the activity change, negative = inhibition was 3.97% (inactive) and 35.4% (inactive).
The same measure for `O=C(c1ccc(Nc2nccc(-c3cc4ccccc4s3)n2)cc1)N1CCC(N2CCCC2)CC1`: -80.6% (active) and -80.3% (active).
The same measure for `O=c1[nH]c(=O)c2[nH]c(=O)[nH]c2[nH]1`: 3.85% (inactive); for `CO[C@H]1C[C@H]2CC[C@@H](C)[C@@](O)(O2)C(=O)C(=O)N2CCCC[C@H]2C(=O)O[C@H]([C@H](C)C[C@@H]2CC[C@H](OC(=O)C(C)(CO)CO)[C@H](OC)C2)CC(=O)[C@H](C)/C=C(\C)[C@@H](O)[C@@H](OC)C(=O)[C@H](C)C[C@H](C)/C=C/C=C/C=C/1C`: 9.08% (inactive).
Take `CCC[C@@H](N[C@@H](C)C(=O)N1[C@@H](C(=O)O)C[C@@H]2CCCC[C@@H]21)C(=O)OCC`: the activity change, negative = inhibition was 10.1% (inactive).
The same measure for `CO[C@H]1C=CO[C@@]2(C)Oc3c(C)c(O)c4c(O)c(c5c(nc6cc(C)ccn65)c4c3C2=O)NC(=O)/C(C)=C\C=C[C@H](C)[C@H](O)[C@@H](C)[C@@H](O)[C@@H](C)[C@H](OC(C)=O)[C@@H]1C`: -17.3% (inactive); for `C[C@]12CC[C@@H]3c4ccc(O)cc4CC[C@H]3[C@@H]1C[C@@H](O)[C@@H]2O`: -0.302% (inactive); for `CCN(CC)Cc1ccc2cc(COC(=O)Nc3ccc(C(=O)NO)cc3)ccc2c1`: -81.2% (active).
The result for `CC(C)=CCC/C(C)=C/C=C/C(C)=C/C=C/C(C)=C/C=C/C=C(C)/C=C/C=C(C)/C=C/C=C(\C)CCC=C(C)C` reads -16.2% (inactive).
As to `O=C1c2ccccc2S(=O)(=O)N1CCCN1CCN(c2ncccn2)CC1`, the activity change, negative = inhibition is 6.33% (inactive).
The result for `Nc1ccn(C[C@@H](CO)OCP(=O)(O)O)c(=O)n1` reads -60.1% (inactive); that for `O=C1Cc2c([nH]c3ccc([N+](=O)[O-])cc23)-c2ccccc2N1`, -78% (active).
The same measure for `CC(NCC(O)CP(=O)(O)CC1CCCCC1)c1ccc(Cl)c(Cl)c1` (stereo not given): -2.11% (inactive).
The result for `O=C(O)c1ccc(NC(=O)[C@H](Cc2ccc(O)cc2)NC(=O)c2ccccc2)cc1` reads 10.1% (inactive); that for `NS(=O)(=O)c1cc2c(cc1Cl)NC=NS2(=O)=O`, -6.64% (inactive) and 2.69% (inactive); that for `CC(=O)O[C@@]12CO[C@@H]1C[C@H](O)[C@@]1(C)C(=O)[C@H](O)C3=C(C)[C@@H](OC(=O)[C@H](O)[C@@H](NC(=O)OC(C)(C)C)c4ccccc4)C[C@@](O)([C@@H](OC(=O)c4ccccc4)[C@H]21)C3(C)C`, -73.3% (active) and -80.3% (active).
For the compound `O=C(c1cncc(Br)c1)N1CCC(N2CCCC2)CC1`, the activity change, negative = inhibition was 15.9% (inactive).
The same measure for `O=C(NNc1nc2cc(F)ccc2n2cccc12)c1cnccn1`: -77.3% (active); for `CNC(=O)c1cc(COc2nnc(Nc3ccc(Cl)cc3)c3ccoc23)ccn1`: -9.12% (inactive); for `CC#CC1(O)CCC2C3CCC4=CC(=O)CCC4=C3C(c3ccc(N(C)C)cc3)CC21C` (stereo not given): 32.4% (inactive).
The same measure for `O=C(/C=C/c1ccccc1)NC(NC(=S)Nc1cccc2cccnc12)C(Cl)(Cl)Cl` (stereo not given): 0.586% (inactive).
The same measure for `Nc1ccccc1NC(=O)c1ccc(CNc2nccc(-c3cccnc3)n2)cc1`: -79.8% (active) and -89.7% (active).
Consider `CCCCCCCCCCCCCCOS(=O)(=O)O`, for which the activity change, negative = inhibition was 8.96% (inactive).
The result for `CCC(=O)c1ccc(OCC(O)CN2CCN(c3ccccc3)CC2)cc1` (stereo not given) reads 9.53% (inactive).
The result for `CCCC(=O)Oc1ccc2[nH]c(C(=O)c3cc4ccccc4[nH]3)cc2c1` reads 5.11% (inactive); that for `Nc1nccc2c1ncn2[C@@H]1C=C(CO)[C@@H](O)[C@H]1O`, -74.6% (active) and -68.5% (inactive).
The result for `CN(C)CC(=O)Nc1ccc2[nH]c(=O)c3ccccc3c2c1` reads -4.97% (inactive); that for `O=C(NCCCN1CCOCC1)c1ccc(Cl)cc1`, 10.9% (inactive).
Regarding `Cc1cc2nc3c(=O)[nH]c(=O)nc-3n(C)c2cc1C=O`, the activity change, negative = inhibition was 9.97% (inactive) and 10.7% (inactive).
The result for `COc1ccccc1Oc1c(NS(=O)(=O)c2ccc(C)cn2)nc(-c2ccncc2)nc1OC` reads 7.32% (inactive).
The result for `COc1cc(S(C)=O)ccc1-c1nc2ncccc2[nH]1` (stereo not given) reads -7.2% (inactive) and 19.1% (inactive).
Consider `C=CC(=O)Nc1cccc(Sc2nc(Nc3ccc(N4CCN(C)CC4)cc3)ncc2Cl)c1`, for which the activity change, negative = inhibition is -58.5% (inactive).
The same measure for `Cc1cccc(-c2[nH]c(C(C)(C)C)nc2-c2ccc3nccnc3c2)n1`: -81% (active); for `CCC(=O)Nc1cccc(Oc2nc(Nc3ccc(N4CCN(C)CC4)cc3OC)ncc2Cl)c1`: 7.36% (inactive).
Turning to `Fc1ccc(C2CCNCC2COc2ccc3c(c2)OCO3)cc1` (stereo not given), the activity change, negative = inhibition was 28.3% (inactive).
The result for `C=C(C)[C@@H]1CC[C@]2(CO)CC[C@]3(C)[C@H](CC[C@@H]4[C@@]5(C)CC[C@H](O)C(C)(C)[C@@H]5CC[C@]43C)[C@@H]12` reads 19.1% (inactive); that for `CC(C)CC1C(=O)N2CCC[C@H]2C2(O)O[C@](NC(=O)C3C=C4c5cccc6[nH]c(Br)c(c56)C[C@H]4N(C)C3)(C(C)C)C(=O)N12` (stereo not given in full), -3.42% (inactive).
For the compound `C/C=C/C/C=C/CCC(=O)[C@H]1O[C@H]1C(N)=O`, the activity change, negative = inhibition is 20.9% (inactive).
The same measure for `O=C(NCCCN1CCC2(CC1)OCc1ccccc12)[C@H]1CCCN1Cc1ccccc1`: 18.8% (inactive).
The same measure for `O=c1cc[nH]c2cc(Cl)ccc12`: 10.2% (inactive); for `COc1ccc(-c2nc(N3CCOCC3)c3sc(CN(C)c4ncc(C(=O)NO)cn4)cc3n2)cn1`: -89.4% (active).
The result for `COc1cc2ncnc(Nc3ccc(F)c(Cl)c3)c2cc1OCCCN1CCOCC1` reads 15.9% (inactive).
`CCNC(=O)C1OC(n2cnc3c(N)nc(NCCc4ccc(CCC(=O)O)cc4)nc32)C(O)C1O` (stereo not given): the activity change, negative = inhibition was 1.12% (inactive).
The same measure for `CSc1nc(NC2CCCC2)c([N+](=O)[O-])c(NC2CCCC2)n1`: 15.2% (inactive) and 17.7% (inactive); for `O=C(Nc1cn[nH]c1-c1nc2ccc(CN3CCOCC3)cc2[nH]1)NC1CC1`: -84.3% (active); for `CC(=O)[C@]1(O)Cc2c(O)c3c(c(O)c2[C@@H](O[C@H]2C[C@H](N)[C@H](O)[C@H](C)O2)C1)C(=O)c1ccccc1C3=O`: -72.5% (active) and -66% (inactive) and -71.5% (active).
The result for `C[C@]12CCC(=O)C=C1CCC1C2[C@@H](O)C[C@@]2(C)C1CC[C@]2(O)C(=O)CO` (stereo not given in full) reads -3.05% (inactive).
